# Laboratory results reported in the supplement of paper PMC12494721.
# Structures can show the parent of a compound that is named as a salt.
# Tests used:
# Conditions in all cases: incubation time: 27 h, anaerobic, 37 °C;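 for the amine columns active = adjusted P below 0.05 in both replicates with a change the same way and a mean fold change under 0.8 or over 1.25; inactive = the rest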
# [1] = tested on: Clostridium sporogenes DSM 1664; assay: growth (OD595) fold change vs plate DMSO controls (fold change (ratio)); higher = more growth
# Summary of the method: (§1)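 Growth is calculated as fold change against the median of the DMSO control wells on each plate. Readings at 595 nm from anaerobic mGAM cultures (96-well, 27 h, 37 °C) were blank-subtracted, background-corrected with 20 µM compound solutions in water, and converted to OD by a calibration factor of 5. Fold changes above 1.5 were recorded as NA, and results are means of 2 biological replicates.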
# Escherichia coli IAI1 [2] = assay: as above
# Summary of the method: as §1
# [3] = tested on: Klebsiella aerogenes DSM 30053; assay: as above
# Summary of the method: as §1
# [4] = tested on: Ruminococcus gnavus DSM 108212; assay: as above
# Summary of the method: as §1
# [5] = tested on: Klebsiella aerogenes DSM 30053; assay: fold change of Histamine concentration vs plate DMSO controls (fold change (ratio)); higher = more amine produced, active = hit call of the paper (significant change in both replicates, either direction)
# Summary of the method: (§2)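 Using LC–triple-quadrupole MS with dynamic MRM, amines were quantified against external calibration curves and corrected for drift within each batch. Samples were whole anaerobic mGAM cultures of four gut strains, grown 27 h at 37 °C from OD 0.1 before 1:1 dilution, extracted with cold acetonitrile/methanol containing 0.1% formic acid and centrifuged. Compounds were present at 20 µM final (sweeteners at 50 µM final). The numbers are fold changes versus plate DMSO controls, each the mean of 2 biological replicates.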
# [6] = tested on: Clostridium sporogenes DSM 1664; assay: fold change of Tryptamine concentration vs plate DMSO controls (fold change (ratio)); higher = more amine produced, active = hit call of the paper (significant change in both replicates, either direction)
# Summary of the method: as §2
# [7] = tested on: Ruminococcus gnavus DSM 108212; assay: as above
# Summary of the method: as §2
# Escherichia coli IAI1 [8] = assay: fold change of Putrescine concentration vs plate DMSO controls (fold change (ratio)); higher = more amine produced, active = hit call of the paper (significant change in both replicates, either direction)
# Summary of the method: as §2
# [9] = tested on: Klebsiella aerogenes DSM 30053; assay: as above
# Summary of the method: as §2
# Escherichia coli IAI1 [10] = assay: fold change of Cadaverine concentration vs plate DMSO controls (fold change (ratio)); higher = more amine produced, active = hit call of the paper (significant change in both replicates, either direction)
# Summary of the method: as §2
# [11] = tested on: Klebsiella aerogenes DSM 30053; assay: as above
# Summary of the method: as §2
# [12] = tested on: Ruminococcus gnavus DSM 108212; assay: fold change of 2-Phenylethylamine concentration vs plate DMSO controls (fold change (ratio)); higher = more amine produced, active = hit call of the paper (significant change in both replicates, either direction)
# Summary of the method: as §2
SMILES,growth [1],growth (Escherichia coli IAI1 [2]),growth [3],growth [4],fold change of Histamine concentration [5],fold change of Tryptamine concentration [6],fold change of Tryptamine concentration [7],fold change of Putrescine concentration (Escherichia coli IAI1 [8]),fold change of Putrescine concentration [9],fold change of Cadaverine concentration (Escherichia coli IAI1 [10]),fold change of Cadaverine concentration [11],fold change of 2-Phenylethylamine concentration [12]
CCCCCCNC(=O)n1cc(F)c(=O)[nH]c1=O [Carmofur] (20 µM),0.985,0.886,0.963,0.862,0.726 (active),0.872 (inactive),0.983 (inactive),0.508 (active),0.936 (inactive),0.91 (inactive),0.974 (inactive),1.01 (inactive)
CC[C@H](C)C(=O)O[C@H]1CCC=C2C=C[C@H](C)[C@H](CC[C@@H]3C[C@@H](O)CC(=O)O3)[C@H]21 [Mevastatin] (20 µM),1.15,1,1.01,1.02,0.995 (inactive),0.988 (inactive),1.02 (inactive),0.998 (inactive),1 (inactive),1.07 (inactive),0.998 (inactive),1.04 (inactive)
NCCCC(O)(P(=O)(O)O)P(=O)(O)O [Alendronate sodium] (20 µM),1.08,1.04,1.1,1.03,0.858 (inactive),1.1 (inactive),1.05 (inactive),0.992 (inactive),0.947 (inactive),1.01 (inactive),1.01 (inactive),1.05 (inactive)
COc1ccc2c3c1O[C@H]1C[C@@H](O)C=C[C@@]31CCN(C)C2 [Galanthamine hydrobromide] (20 µM),0.93,1.06,1.04,0.846,1.01 (inactive),1.01 (inactive),1.01 (inactive),1.03 (inactive),1 (inactive),0.979 (inactive),0.999 (inactive),1 (inactive)
CC(=O)OCC(=O)[C@@]1(O)CC[C@H]2[C@@H]3CCC4=CC(=O)CC[C@]4(C)[C@H]3[C@@H](O)C[C@@]21C [Cortisol acetate] (20 µM),1.13,1.03,1.04,1,0.896 (inactive),0.975 (inactive),0.979 (inactive),0.987 (inactive),0.993 (inactive),0.97 (inactive),1.01 (inactive),0.953 (inactive)
C[C@@H](O[C@H]1OCCN(Cc2n[nH]c(=O)[nH]2)[C@H]1c1ccc(F)cc1)c1cc(C(F)(F)F)cc(C(F)(F)F)c1 [Aprepitant] (20 µM),1.21,0.988,1,1.2,1.02 (inactive),0.945 (inactive),0.742 (inactive),1.03 (inactive),1.01 (inactive),1.02 (inactive),0.993 (inactive),0.791 (inactive)
COc1ccc(CN2CCN(C(c3ccc(F)cc3)c3ccc(F)cc3)CC2)c(OC)c1OC [Lomerizine dihydrochloride] (20 µM),1.02,1.08,1.04,0.769,0.983 (inactive),1.08 (inactive),0.781 (inactive),1.09 (inactive),1.01 (inactive),0.984 (inactive),1.01 (inactive),0.87 (inactive)
Cc1cc(NC(=O)C2=C(O)c3ccccc3S(=O)(=O)N2C)no1 [Isoxicam] (20 µM),1.11,1.05,0.997,1.02,0.996 (inactive),1.02 (inactive),1.02 (inactive),1.03 (inactive),1.01 (inactive),0.969 (inactive),0.994 (inactive),0.947 (inactive)
Nc1c(CC(=O)O)cccc1C(=O)c1ccc(Br)cc1 [Bromfenac] (20 µM),1.21,1.15,1.04,1.13,0.965 (inactive),1.01 (inactive),1.08 (inactive),1.02 (inactive),1 (inactive),0.911 (inactive),1.01 (inactive),1.15 (inactive)
Cc1ccc(N(CC2=NCCN2)c2cccc(O)c2)cc1 [Phentolamine hydrochloride] (20 µM),1.07,1,0.871,0.765,0.97 (inactive),1.03 (inactive),1 (inactive),1.05 (inactive),0.981 (inactive),0.652 (active),0.993 (inactive),1.01 (inactive)
CCOc1ccccc1OCCN[C@H](C)Cc1ccc(OC)c(S(N)(=O)=O)c1 [(R)-Tamsulosin hydrochloride] (20 µM),0.839,0.964,1.03,1.01,0.94 (inactive),0.98 (inactive),1.02 (inactive),1 (inactive),1.01 (inactive),1.01 (inactive),1 (inactive),0.976 (inactive)
O=C(O[C@@H]1C[C@@H]2C[C@H]3C[C@H](C1)N2CC3=O)c1c[nH]c2ccccc12 [Dolasetron mesilate] (20 µM),0.968,0.994,0.986,1.07,0.981 (inactive),1 (inactive),1.02 (inactive),0.942 (inactive),0.991 (inactive),0.979 (inactive),0.989 (inactive),1.04 (inactive)
O=C(Cn1cnnn1)N[C@@H]1C(=O)N2C(C(=O)O)=C(CSc3nncs3)CS[C@H]12 [Ceftezole] (20 µM),0,0.855,1.05,0.188,0.895 (inactive),0.0131 (active),0.114 (active),0.749 (inactive),0.967 (inactive),1.61 (inactive),1.04 (inactive),0.105 (active)
NS(=O)(=O)c1cc(C(=O)O)cc(N2CCCC2)c1Oc1ccccc1 [Piretanide] (20 µM),1.09,0.987,0.997,0.955,1.01 (inactive),1.11 (inactive),1.1 (inactive),0.974 (inactive),1.04 (inactive),1.06 (inactive),1.08 (inactive),1.23 (inactive)
CC(C)CN(C[C@@H](O)[C@H](Cc1ccccc1)NC(=O)O[C@H]1CO[C@H]2OCC[C@H]21)S(=O)(=O)c1ccc(N)cc1 [Darunavir] (20 µM),1.14,1,1,0.966,1.05 (inactive),1.01 (inactive),0.863 (inactive),1.04 (inactive),0.998 (inactive),1.05 (inactive),0.996 (inactive),0.837 (inactive)
CC(C)(C)NC[C@@H](O)COc1cccc2c1CCCC2=O [(+) Levobunolol hydrochloride] (20 µM),1.08,0.974,1.11,0.903,0.936 (inactive),1.05 (inactive),1.04 (inactive),1.04 (inactive),0.985 (inactive),0.994 (inactive),0.999 (inactive),1.02 (inactive)
CCCC(=O)OCOC(=O)C1=C(C)NC(C)=C(C(=O)OC)C1c1cccc(Cl)c1Cl (stereo unspecified) [Clevidipine] (20 µM),0.828,1.03,1.01,1.22,1.01 (inactive),0.829 (inactive),0.902 (inactive),1.04 (inactive),1.01 (inactive),0.985 (inactive),0.998 (inactive),0.928 (inactive)
COCCCOc1ccnc(C[S+]([O-])c2nc3ccccc3[nH]2)c1C (stereo unspecified) [Rabeprazole sodium salt] (20 µM),1.24,0.993,1.03,1.26,0.965 (inactive),1.09 (inactive),1.15 (inactive),0.886 (inactive),0.95 (inactive),0.955 (inactive),1.03 (inactive),1.23 (inactive)
O=C(N[C@H](CO)[C@H](O)c1ccc([N+](=O)[O-])cc1)C(Cl)Cl [Chloramphenicol] (20 µM),1.25,0.0503,0.0799,1.08,0.0535 (active),0.64 (inactive),0.168 (active),0.245 (active),0.512 (active),0.0844 (active),0.383 (active),0.182 (active)
Cc1c(C)c2c(c(C)c1O)CCC(C)(C(=O)O)O2 (stereo unspecified) [Trolox] (20 µM),0.897,0.987,0.962,0.896,1.13 (inactive),0.995 (inactive),1.02 (inactive),0.926 (inactive),1.04 (inactive),0.986 (inactive),0.984 (inactive),1.03 (inactive)
CN(C)C(=O)COC(=O)Cc1ccc(OC(=O)c2ccc(NC(=N)N)cc2)cc1 [Camostat mesylate] (20 µM),1.07,1.01,1.04,0.958,0.897 (inactive),1.01 (inactive),0.982 (inactive),1.02 (inactive),1.02 (inactive),1.02 (inactive),1.02 (inactive),0.999 (inactive)
CCOC(=O)n1ccn(C)c1=S [Carbimazole] (20 µM),0.973,1.11,0.979,1.08,1.04 (inactive),0.937 (inactive),1.01 (inactive),1.09 (inactive),1.03 (inactive),0.98 (inactive),1 (inactive),1.01 (inactive)
O=C(O)CCC(=O)Nc1ccc(S(=O)(=O)Nc2nccs2)cc1 [Succinylsulfathiazole] (20 µM),1.03,1.11,1.2,1.13,0.965 (inactive),0.988 (inactive),1.02 (inactive),1.04 (inactive),0.997 (inactive),0.991 (inactive),1.01 (inactive),1.02 (inactive)
